# Inconclusive results are not listed. For some of these results: Entries with a potency or affinity are not part of this list. Active and inactive are the calls of the source. Unless noted, cut-off not given; nearly all actives show AC50 up to about 26 µM.
# Assays:
# [1] = rescue of polyQ-huntingtin neuronal dysfunction in worms, whole organism, C. elegans mechanosensory neurons, N-terminal huntingtin (AID 1599); settings: touch response, stronger effect = higher value
# [2] = reducers of polyQ inclusions in PC12 cells, cell-based, NGF-treated PC12, GFPQ80 (AID 1614); settings: PC12 NGF-treated GFP-polyQ80 inclusion reduction;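 further: lower means fewer inclusions and 0 means no inclusions at all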
# [3] = suppressors of polyglutamine aggregation in yeast, 75Q-TubH (AID 1616); settings: S. cerevisiae 75Q-TubH polyglutamine aggregation suppression; stronger effect = higher value
# [4] = hESC survival regulators, cell-based (AID 493140; call rule not given here;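 further: cells exposed to compounds for four days before counting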); settings: human embryonic stem cell survival screen; stronger effect = higher value
# [5] = tested on: Hepatitis C virus NS3 helicase; experiment: HCV NS3 helicase inhibitors, primary screen, biochemical, fluorescence polarization, LOPAC1280 library (AID 687035; in the data active means inhibition above about 37%); settings: Purified HCV NS3 helicase, Cy5-dT15 ssDNA binding fluorescence polarization; stronger effect = higher value; concentration not given here
# [6] = Cy5 fluorescence quenching or enhancement artefacts, artefact control for HCV NS3 helicase inhibitor project, biochemical, LOPAC1280 (AID 687037; call rule not given here); settings: Cy5-DNA-NS3h complex fluorescence interference counterscreen
# [7] = growth inhibition of DIPG glioma cells, dose response, cell-based, SU-DIPG-XVII, MIPE5.0, CellTiter-Glo, qHTS (AID 1347060); settings: SU-DIPG-XVII viability, CellTiter-Glo ATP luminescence
# [8] = growth inhibition of DIPG glioma cells, dose response, cell-based, SU-DIPG-XIII, MIPE4.0, CellTiter-Glo, qHTS (AID 1347061; cut-off not given, nearly all actives have AC50 up to about 37 µM;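 further: cells exposed to compound for 48 hours before readout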); settings: SU-DIPG-XIII viability, CellTiter-Glo ATP luminescence
# [9] = growth inhibition of DIPG glioma cells, dose response, cell-based, JHH-DIPG-1, MIPE4.0, CellTiter-Glo, qHTS (AID 1347062; cut-off not given, nearly all actives have AC50 up to about 27 µM); settings: JHH-DIPG-1 viability, CellTiter-Glo ATP luminescence
# [10] = growth inhibition of DIPG glioma cells, dose response, cell-based, SU-DIPG-IV, MIPE4.0, CellTiter-Glo, qHTS (AID 1347063; cut-off not given, nearly all actives have AC50 up to about 30 µM;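 further: compound exposure lasted 48 hours before the viability readout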); settings: SU-DIPG-IV viability, CellTiter-Glo ATP luminescence
# [11] = viability loss in pontine glioma line – cell-based, SU-DIPG-XXV, MIPE5.0, CellTiter-Glo, qHTS, dose response (AID 1347065); settings: CellTiter-Glo ATP luminescence;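 further: cells exposed to compound for 48 hours before ATP readout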
# [12] = SU-DIPG-VI glioma cell viability, MIPE4.0 library, CellTiter-Glo luminescence, qHTS (AID 1347066; cut-off not given, nearly all actives have AC50 up to about 30 µM;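 further: cells exposed to compound for 48 hours before readout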); settings: CellTiter-Glo ATP luminescence
# [13] = JHH-DIPG-1 glioma cell viability, MIPE5.0 library, CellTiter-Glo luminescence, qHTS (AID 1347067); settings: JHH-DIPG-1 glioma viability, CellTiter-Glo ATP luminescence;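 further: cells exposed to compound for 48 hours before readout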
# [14] = SU-DIPG-XXV glioma cell viability, MIPE5.0 library, qHTS (AID 1347068; cut-off not given, nearly all actives have IC50 up to about 30 µM)
# [15] = phospholipid biosynthesis inhibitors in animal cells, primary screen, cell-based, LOPAC library, screen 4 (AID 1347384; call rule not given here); settings: phospholipid biosynthesis inhibition screen, at 10 µM
# [16] = LFS_MB_1R medulloblastoma cell growth inhibition, synergistic combos for chromothripsis tumors, cisplatin or BGB combos (AID 1671452; in the data active means inhibition above about 80%;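 further: cells exposed for 96 hours before readout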); settings: LFS_MB_1R medulloblastoma cells, stronger effect = higher value
# [17] = MDA-MB-436 breast carcinoma cell growth inhibition, synergistic combos for chromothripsis tumors, BGB or cisplatin combos (AID 1671458; call rule not given here;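 further: cells exposed for 96 hours; 0% = vehicle DMSO and 100% = killing by high DMSO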); settings: MDA-MB-436 breast carcinoma growth inhibition, drug combinations, stronger effect = higher value
# [18] = growth inhibition of BT084 medulloblastoma cells, cell-based, ICGC_MB145, cisplatin and BGB IC40 combos (AID 1671461; in the data active means inhibition above about 80%;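 further: cells exposed to drugs for 96 hours; 0% = vehicle DMSO and 100% = high DMSO full killing control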); settings: drug combinations, stronger effect = higher value
# [19] = growth inhibition of RCMB18 medulloblastoma cells, cell-based, cisplatin and BGB IC40 combos (AID 1671462; in the data active means inhibition above about 80%;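 further: cells exposed to compound for four days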); settings: stronger effect = higher value
# [20] = growth inhibition of CRL1545 osteosarcoma cells, cell-based, cisplatin and BGB IC20 combos (AID 1671464; in the data active means inhibition above about 80%;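 further: cells exposed to compound for 96 hours before readout; 0% = vehicle DMSO and 100% = high DMSO killing control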); settings: stronger effect = higher value
# [21] = measured here: combination with cisplatin, at 0.5 µM
smiles,measurement,setting,value
NNCCc1ccccc1,rescue above control,[1],-3.55
same,inclusion score,[2],2
same,aggregation suppression score,[3],1.47
same,survival,[4],9.5 (inactive)
same,inhibition,[5],-1% (inactive)
same,fluorescence ratio (interference),[6],0.9 (inactive)
same,outcome,[7],inactive
same,AC50,[8],9.35 µM (active)
same,outcome,[9],inactive
same,AC50,[10],13.2 µM (active)
same,outcome,[11],inactive
same,outcome,[12],inactive
same,outcome,[13],inactive
same,outcome,[14],inactive
same,outcome,[15],inactive
CCCc1nc2c(C)cc(-c3nc4ccccc4n3C)cc2n1Cc1ccc(-c2ccccc2C(=O)O)cc1,outcome,[7],inactive
same,outcome,[8],inactive
same,outcome,[9],inactive
same,outcome,[10],inactive
same,outcome,[11],inactive
same,outcome,[12],inactive
same,outcome,[13],inactive
same,outcome,[14],inactive
NNC(=O)c1ccncc1,rescue above control,[1],-6.58
same,inclusion score,[2],2
same,aggregation suppression score,[3],1.6
same,survival,[4],30.9 (inactive)
same,outcome,[7],inactive
same,outcome,[8],inactive
same,outcome,[9],inactive
same,outcome,[10],inactive
same,outcome,[11],inactive
same,outcome,[12],inactive
same,outcome,[13],inactive
same,outcome,[14],inactive
COc1ccccc1OCCNCC(O)COc1cccc2[nH]c3ccccc3c12 (stereo unspecified),inhibition,[5],-2% (inactive)
same,fluorescence ratio (interference),[6],1 (inactive)
same,outcome,[9],inactive
same,outcome,[15],inactive
NS(=O)(=O)c1cc2c(cc1Cl)NCNS2(=O)=O,rescue above control,[1],7.5
same,inclusion score,[2],2
same,aggregation suppression score,[3],0.805
same,survival,[4],7.5 (inactive)
same,inhibition,[5],-1% (inactive)
same,fluorescence ratio (interference),[6],1 (inactive)
same,outcome,[7],inactive
same,outcome,[8],inactive
same,outcome,[9],inactive
same,outcome,[10],inactive
same,outcome,[11],inactive
same,outcome,[12],inactive
same,outcome,[13],inactive
same,outcome,[14],inactive
same,outcome,[15],inactive
O=C(O)CCCc1ccccc1,inhibition,[16]; at 0.5 µM,-18.6% (inactive)
same,inhibition,"[16]; measured here: combination with BGB IC40, at 0.05 µM",-25.4%
same,inhibition,[16]; [21],-26.8%
same,inhibition,"[16]; measured here: combination with cisplatin, at 5 µM",-16.2%
same,inhibition,[17]; at 0.5 µM,-11.5% (inactive)
same,inhibition,"[17]; measured here: BGB combination, at 0.5 µM",-6.89%
same,inhibition,"[17]; measured here: BGB combination, at 5 µM",-6.08%
same,inhibition,"[17]; measured here: cisplatin combination, at 0.5 µM",-24.1%
same,inhibition,"[17]; measured here: cisplatin combination, at 5 µM",-11.2%
same,inhibition,[18]; at 0.5 µM,-24.2% (inactive)
same,inhibition,"[18]; cisplatin combination, at 0.5 µM",2.11%
same,inhibition,"[18]; cisplatin combination, at 5 µM",-2.13%
same,inhibition,"[18]; measured here: BGB IC40 combination 0.05 uM, at 0.05 µM",-5.38%
same,inhibition,"[18]; single agent, at 5 µM",-9.5%
same,inhibition,[19]; at 0.5 µM,-15.3% (inactive)
same,inhibition,"[19]; cisplatin combo, at 5 µM",-6.28%
same,inhibition,"[19]; measured here: BGB IC40 combination, at 0.05 µM",-18%
same,inhibition,[19]; [21],-7.69%
same,inhibition,"[19]; single agent, at 5 µM",28.4%
same,inhibition,[20]; at 0.5 µM,-23.7% (inactive)
same,inhibition,"[20]; measured here: with BGB IC20 combination, at 0.5 µM",-4.31%
same,inhibition,"[20]; measured here: with cisplatin IC20 combination, at 0.5 µM",-36.4%
same,inhibition,"[20]; single agent, at 0.05 µM",-12.3%
same,inhibition,"[20]; single agent, at 5 µM",9.33%
O=c1[nH]cnc2[nH]ncc12,rescue above control,[1],2.94
same,inclusion score,[2],2
same,aggregation suppression score,[3],1.87
same,inhibition,[5],-4% (inactive)
same,fluorescence ratio (interference),[6],0.9 (inactive)
same,outcome,[7],inactive
same,outcome,[8],inactive
same,outcome,[9],inactive
same,outcome,[10],inactive
same,outcome,[12],inactive
same,outcome,[13],inactive
same,outcome,[14],inactive
same,outcome,[15],inactive

# Source: PubChem BioAssay
